High-throughput results deposited in PubChem by National Center for Advancing Translational Sciences (NCATS).
Compounds with a hit are over-represented: about 4.6% of the library has one in this group of screens.
D1 agonist: activates the human D1 dopamine receptor; P21728; activation, % at 2 µM; 1% of 360,000 active; HEK293 T-REx D1 cells, calcium flux, agonist mode; AID 504660
Target sequence (P21728 whole entry, looked up): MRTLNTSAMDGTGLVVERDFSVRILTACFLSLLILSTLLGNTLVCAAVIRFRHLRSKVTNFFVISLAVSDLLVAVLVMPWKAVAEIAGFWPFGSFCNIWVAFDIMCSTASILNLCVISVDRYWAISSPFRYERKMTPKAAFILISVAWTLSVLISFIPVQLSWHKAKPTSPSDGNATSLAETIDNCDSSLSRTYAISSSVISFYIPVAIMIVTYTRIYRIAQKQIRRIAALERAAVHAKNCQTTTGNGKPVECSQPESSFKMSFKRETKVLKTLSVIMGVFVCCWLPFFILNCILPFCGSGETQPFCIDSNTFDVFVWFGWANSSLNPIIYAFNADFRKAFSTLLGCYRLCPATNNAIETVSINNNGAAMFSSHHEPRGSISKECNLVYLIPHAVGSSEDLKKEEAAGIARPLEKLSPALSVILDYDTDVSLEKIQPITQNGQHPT
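Tetracycline-induced HEK293 TREx D1 cells, force-coupled to calcium signalling, were dye-loaded with a no-wash calcium kit. Compound was pin-added after a 10 s baseline. Fluorescence was read kinetically at 1 cycle/s for 180 s, with calcium rises flagged as agonism.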
D1 PAM: potentiators of human D1 dopamine receptor | 0.036% of 360,000 active | P21728 | potentiation, % at 10 µM | HEK293 TREx D1 cells, calcium flux, dopamine EC20 potentiation | AID 504651; in the data active = potentiation above about 30%
TRHR enhancer: allosteric enhancers of human TRH receptor. P34981. TRHR cells, fluo-8 calcium fluorescence, EC20 TRH enhancement. enhancement, % at 2 µM. 0.66% of 360,000 active. AID 493056; in the data active = enhancement above about 30%
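TRHR-expressing cells loaded with fluo-8 calcium dye were read kinetically (ex 480/em 530) during compound addition, then stimulated with an EC20 of TRH (10 nM final). Enhancement of the Gq-mediated intracellular calcium response was scored.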
D1 antagonist: human D1 dopamine receptor antagonism | P21728 | HEK293 TREx D1 cells, calcium flux, dopamine EC80; active compounds read low | activity change, negative = inhibition, % at 10 µM | 3.2% of 360,000 active | AID 504652; in the data active = activity change below about -30%
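Inducible Hek293 Trex D1 cells (tetracycline, overnight, 30 C). Calcium dye 30–90 min RT. Antagonist mode: EC80 dopamine added after 180 s compound read.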
TRHR agonist: TRH receptor (human) agonism; TRHR cells, calcium flux fluo-8, FDSS agonist mode; 0.18% of 360,000 active; activation, % at 2 µM; P34981
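Steps: seed TRHR cells overnight; add fluo-8 no-wash Ca dye, RT 30 min–1.5 h; record 10 s baseline; pin-transfer compounds; monitor fluorescence 1 cycle/s for the agonist window. Calcium increases flag candidate agonists.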
Numbers stand for hits; – = inactive; · = no result given; ! = not active in a repeat. Cut-off read from the data, not from the text of the source, unless noted: active = activation above about 30%; inactive = the rest.

SMILES	D1 agonist	D1 PAM	TRHR enhancer	D1 antagonist	TRHR agonist
Cc1ccc(CN(Cc2cccn2-c2nnc(N3CCCC3=O)s2)C(=O)Nc2ccccc2Cl)cc1	–	–	–	-69	–
COC(=O)c1ccc(Cn2cc(C(F)(F)F)ccc2=O)cc1	–	–	–	–	–
Cc1cc(C)c2sc(NC(=O)C3CC3)nc2c1	–	–	–	–	–
O=C(NC(Nc1nc2ccc([N+](=O)[O-])cc2s1)(C(F)(F)F)C(F)(F)F)c1cccnc1	36	–	–	-35	–
COc1ccc(CCNC(=O)c2cccc3ccccc23)cc1OC	–	–	–	–	–
CC(=O)Oc1ccc(Cl)cc1/C=C/c1cc(OC(C)=O)c2ccccc2n1	–	–	–	-63	–
CCOc1ccccc1C(=O)NC1CC2CCCC(C1)N2Cc1ccc(C)cc1 (stereo unspecified)	–	–	–	-51	–
CCOC(=O)C1CCN(S(=O)(=O)c2ccc(NC(=O)c3ccco3)cc2)CC1	–	–	–	-33	–
CCn1nc(C(=O)NCC(c2cccs2)N2CCOCC2)c2ccccc2c1=O (stereo unspecified)	–	–	–	-35	–
COc1cccc(C(=O)Nc2nc(-c3nnn(-c4cc(C)ccc4C)c3C)ns2)c1	–	–	–	–	–
COc1cccc(-n2c(SCC(N)=O)nc3c([nH]c4ccccc43)c2=O)c1	–	–	37.1	–	–
O=C(O)CCC(=O)OCC1CCCCC1	–	–	–	–	–
Fc1ccc(CNC(=S)Nc2cccc(C(F)(F)F)c2)cc1	–	–	–	–	–
Cc1ccc2nc(C)cc(OCC(=O)O)c2c1	–	–	–	–	–
CCN(CC)c1ccc(/C=C2\C(=O)c3ccc(C(=O)O)cc3C2=O)cc1	354	–	–	–	106
O=C(CSc1nc(O)c(Cc2ccccc2)c(=O)[nH]1)Nc1ccccc1	–	–	–	–	–
Cc1cccc(C)c1NC(=S)N1CCOCC1	–	–	–	–	–
COc1ccc(-n2nc3c(N4CCC(C(=O)NCc5ccccc5C)CC4)nnc(C)c3c2C)cc1	75.5!	–	–	–	–
O=C(CCCn1c(=O)[nH]c2cc(Cl)ccc2c1=O)NCCCN1CCN(c2ccc(F)cc2)CC1	–	–	–	-66	–
Cc1ccc(C)c(S(=O)(=O)N2CCCC2CNC(=O)C(=O)NCc2cccs2)c1 (stereo unspecified)	–	–	–	–	–
O=C(Nc1cccn(Cc2ccccc2)c1=O)NC1CCCCC1	–	–	–	–	–
Cc1ccc(NC(=O)CSc2nc(-c3ccco3)cc(C(F)(F)F)n2)cc1	–	–	–	-35.4	–
CCOC(=O)c1ccc(NC(=O)CSc2nc(C)c(Cc3ccccc3)c(=O)[nH]2)cc1	–	–	–	-30.1	–
O=c1c2cc(NC(=S)NCCCN3CCC(Cc4ccccc4)CC3)ccc2nc2n1CCCCC2	46	–	–	-41	–
O=C(COC(=O)Cc1ccc(S(=O)(=O)N2CCOCC2)s1)NCCc1ccccc1	–	–	–	–	–
SMILES	D1 agonist	D1 PAM	TRHR enhancer	D1 antagonist	TRHR agonist
COc1ccccc1C(=O)NCCNC(=O)c1ccco1	–	–	–	–	–
CCN1C(=O)C(CC(=O)Nc2ccc(F)cc2)N(Cc2ccco2)C1=S (stereo unspecified)	–	–	–	–	–
Cc1nnc(SCCOC(N)=O)n1C	–	–	–	–	–
O=C(CSc1ccc(-c2cccs2)nn1)Nc1cccc(F)c1	–	–	–	–	–
COc1ccc(/C(C)=N/N=C2/NC(=O)CC(C(=O)O)S2)cc1 (stereo unspecified)	–	–	–	–	–
COc1ccc(CCNC(=O)C2CC(c3ccc([N+](=O)[O-])cc3)=NO2)cc1 (stereo unspecified)	–	–	–	–	–
CC(C)(Oc1ccc(CCNC(=O)c2ccc(-c3ccccc3)o2)cc1)C(=O)O	–	–	–	–	–
CCOC(=O)Cn1c(=O)oc2cc(S(=O)(=O)NCCc3ccc(C)cc3)ccc21	–	–	–	–	–
CCOC(=O)c1c(NC(=O)c2ccc(S(=O)(=O)N(C)C3CCCCC3)cc2)sc2c1CCN(C(C)C)C2	56	–	–	–	32
Cc1cccc(NC(=O)CCN2CC(C)OC(C)C2)c1 (stereo unspecified)	–	–	35.5	–	–
COc1ccc(C(=O)/C=C/c2cn(CC(O)CN3CCCCCC3)c3ccccc23)cc1OC (stereo unspecified)	–	–	–	–	–
COc1ccc(C2SCCN2C(=S)Nc2ccc(F)cc2)cc1 (stereo unspecified)	–	–	–	–	–
CCn1ccnc1CN1CCN(CC=C(C)C)C(CCO)C1 (stereo unspecified)	–	–	31	–	–
CC(=O)OCCn1c(C)[n+](CCOC(C)=O)c2cc(Cl)c(Cl)cc21	–	–	–	–	–
COc1ccc(C2SCCN2C(=S)Nc2cccc(C(F)(F)F)c2)cc1 (stereo unspecified)	56.3	–	–	-35.6	–
COc1ccc(S(=O)(=O)Nc2ncccn2)cc1	–	–	–	-44	–
CCc1ccc(Nc2ncc3c(n2)CC(C)(C)CC3=O)cc1	–	–	–	–	–
COc1cc2c3nnc(-c4ccc(F)cc4)c-3cn(Cc3ccc(F)cc3)c2cc1OC	–	–	–	-37	–
COc1ccc(CN2CCN(c3ccc(F)cc3)CC2)c(OC)c1OC	–	–	–	–	–
Cc1ccc(S(=O)(=O)N(CC(=O)N/N=C/c2cccc(C)c2)c2cccc3cccnc23)cc1	–	–	–	-30	–
Cc1cc(NC(=O)CN2C(=O)CC(c3ccco3)Sc3ccccc32)no1 (stereo unspecified)	–	–	–	–	–
O=C(c1ccc(F)cc1)C1CCN(C(=O)Nc2ccc(F)cc2F)CC1	–	–	–	–	–
CC(=O)c1ccc(S(=O)(=O)Nc2ccc(-c3ccc(N4CCCCC4)nn3)cc2)cc1	–	–	31.3	–	–
COc1ccc2ccccc2c1CNC(C)c1ccccc1 (stereo unspecified)	–	–	–	–	–
O=C(NCCC1=CCCCC1)c1ccc(Cl)cc1	–	–	–	-41	–
SMILES	D1 agonist	D1 PAM	TRHR enhancer	D1 antagonist	TRHR agonist
COCCCNCCOc1ccc(C(C)(C)c2ccccc2)cc1	–	–	–	–	–
Cc1cc(C)c(NC(=O)CSc2ccc(-c3ccccn3)nn2)c(C)c1	–	–	–	-48.4!	–
Cc1ccccc1CNC(=O)CCc1ccccc1	–	–	–	–	–
CCOC(=O)Cc1csc(NC(=O)CS(=O)(=O)Cc2ccccc2)n1	–	–	–	–	–
CC(=O)Nc1cc(C(N)=O)c(Cl)cc1Cl	–	–	–	-31	–
Cn1cc(C(=O)NCC2COc3ccccc3O2)c(=O)c2cc(S(=O)(=O)N3CCCCC3)ccc21 (stereo unspecified)	–	–	–	–	–
Cc1cc2oc(C(=O)Nc3c(C)n(C)n(-c4ccccc4)c3=O)c(C)c2cc1C	–	–	–	–	–
COc1ccc(Cn2c(=O)c3c(nc(NCCO)n3C)n(C)c2=O)cc1	–	–	–	-33	–
CC1=C(C(=O)OCc2ccccc2)C(c2ccccc2[N+](=O)[O-])NC(=O)N1C (stereo unspecified)	–	–	–	–	–
CCCn1nc(-c2ccccc2)c2nc3ccccc3nc21	70	–	–	–	–
